The whole screen tested about 16,000 compounds, of which about 5,100 (32%) were called active. Another 25% or so got no clear call; they are omitted. This is one part of the list. A number with no mark means an inactive call. Calls come from the whole dose curve; as a rule, active = well fitted curve in the direction sought with a large enough effect; inconclusive = small, poorly fitted or top-dose-only effect, or effect the other way; inactive = no such curve, though single readings can be large or run the other way.
% is set by controls: 0 for no effect and ±100 for the full control effect.

The target of the experiment is Cytochrome P450 3A4 (Homo sapiens) (UniProt P08684). The experiment can be described thus: Cytochrome panel assay with activity outcomes. The following applies: recombinant CYP, pro-luciferin dealkylation, luminescence, p450-cyp3a4; series mostly up to 57.1 µM; activity, negative = inhibition: at the top concentration.
Cytochrome P450 3A4 (Homo sapiens), sequence (P08684 whole entry, looked up): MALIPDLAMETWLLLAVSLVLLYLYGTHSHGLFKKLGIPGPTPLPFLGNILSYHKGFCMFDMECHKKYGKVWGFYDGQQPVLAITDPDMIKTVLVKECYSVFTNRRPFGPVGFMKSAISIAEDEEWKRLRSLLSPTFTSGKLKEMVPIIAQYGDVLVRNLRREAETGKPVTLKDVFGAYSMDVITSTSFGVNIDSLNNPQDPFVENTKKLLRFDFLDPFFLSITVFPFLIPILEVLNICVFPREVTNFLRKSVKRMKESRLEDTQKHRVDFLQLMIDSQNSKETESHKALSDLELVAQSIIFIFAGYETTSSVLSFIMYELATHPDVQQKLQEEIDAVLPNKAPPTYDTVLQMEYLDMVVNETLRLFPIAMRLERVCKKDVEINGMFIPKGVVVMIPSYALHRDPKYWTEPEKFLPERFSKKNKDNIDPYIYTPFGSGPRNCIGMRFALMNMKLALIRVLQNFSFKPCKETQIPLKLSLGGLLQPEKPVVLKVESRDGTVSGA
As to `Cc1cc(C)c(S(C)(=O)=O)c(Oc2ccc(F)cc2)n1`, the “activity, negative = inhibition” value was 26.1% [at 2.29 µM].

Consider `Cn1cccc1C(=O)N1CCC2(CCN(C(=O)Nc3cccc(F)c3)CC2)CC1`, for which the “activity, negative = inhibition” value was 21.8%.

Take `COCC(=O)N1CCC2(CC1)CN(Cc1ccc(C#N)cc1)C2`: the “activity, negative = inhibition” value is 7.5%.

As for `COc1ccc(/C=C(\C#N)C(N)=O)cc1OC`, the activity, negative = inhibition was -6.66% [at 11.4 µM].

For the molecule `COc1ccc(NC(=O)N2CCCC3(CCN(C(=O)c4cccn4C)CC3)C2)cc1`, the AC50 is 25.1 µM (active).

On to `CC(C)CN=C(N)N=C(N)N`, for which the activity, negative = inhibition is -1.21% [at 11.4 µM].

With `O=C(NCCO)c1ccc(Cl)cc1`, the activity, negative = inhibition was -18% [at 11.4 µM].

On to `Cc1ccc(S(=O)(=O)c2c(C)nn(C(C)(C)C)c2OC(=O)c2cccs2)cc1`, for which the AC50 is 2.24 µM (active).

Regarding `CN(C)S(=O)(=O)c1ccc(NC(=O)c2cc(F)c(F)cc2Cl)cc1`, the “activity, negative = inhibition” value is 14.8%.

With `O=C(Nc1ccccc1N1CCN(C(=O)c2ccccc2)CC1)c1cc(Br)ccc1Cl`, the AC50 is 3.55 µM (active).

For `COC(=O)c1c(NC(=O)CC2Nc3ccccc3NC2=O)sc(C)c1C` (stereo unspecified), the AC50 was 3.55 µM (active).

Take `CCn1ncc(C(=O)Nc2cc(C)on2)c1C`: the activity, negative = inhibition was 6.4% [at 2.29 µM].

Take `COCCn1c(=O)c(-c2ccccc2)nc2cnc(Nc3ccccc3)nc21`: the AC50 was 12.6 µM (active).

Regarding `COCCn1c(=O)c(-c2cc(F)cc(F)c2)nc2cnc(N3CCOCC3)nc21`, the “activity, negative = inhibition” value was 5.02%.

For `CCN(CC)CCOC(=O)C1(c2ccc([N+](=O)[O-])cc2)CCCC1`, the activity, negative = inhibition was -25.9% [at 25.6 µM].

For `O=[N+]([O-])c1ccc(Cl)c(/C=N/N2CCN(Cc3ccccc3Cl)CC2)c1`, the “activity, negative = inhibition” value is -13.7%.

As for `Cc1ccccc1C(=O)NC(C)c1ccc2c(c1)CCCC2` (stereo unspecified), the “activity, negative = inhibition” value is -17.3%.

`COc1cccc(Nc2nc(-c3ccc(O)cc3)cs2)c1`: the AC50 was 7.08 µM (active).

Turning to `CC1=CC2=NC(=O)CC(C)(C(=O)N(CC(=O)NC(C)(C)C)Cc3cccs3)N2C=C1` (stereo unspecified), the “activity, negative = inhibition” value was -28.5%.

With `Cc1ccc(C)c(NC(=O)Cn2c([N+](=O)[O-])cnc2C)c1`, the “activity, negative = inhibition” value was -16.5%.

As for `CCSc1nnc(NC(=O)Cc2ccc(OC)c(OC)c2)s1`, the activity, negative = inhibition is -2.65% [at 2.29 µM].

As to `O=c1oc2ccccc2cc1-c1csc(NN=C2CCCCC2)n1`, the concentration at half-maximal activity (AC50) was 3.98 µM (active).

Turning to `COc1ccc(-c2nn(-c3ccccc3)cc2/C=N/NC(=O)c2ccc3c(c2)OCO3)cc1`, the AC50 was 5.01 µM (active).

As to `Oc1ccc2ccccc2c1Cc1c(O)ccc2ccccc12`, the activity, negative = inhibition was -19% [at 11.4 µM].

As to `CC1(C)OC(=O)N(Cc2ccco2)C1(C)O` (stereo unspecified), the “activity, negative = inhibition” value was -11.6%.

On to `CCOC(=O)CSc1nc(-c2ccccc2)nc2ccccc12`, for which the “activity, negative = inhibition” value was -24.3%.

In the case of `CCn1cnc2sc(C(=O)N3CCN(c4ccc(OC)cc4)CC3)c(C)c2c1=O`, the AC50 is 12.6 µM (active).

On to `CCC(=O)c1ccc2c(c1)N(CCCN(C)C)c1ccccc1S2`, for which the “activity, negative = inhibition” value is -19.6%.

As for `CC(C)(S)[C@H](N)C(=O)O`, the activity, negative = inhibition was -0.648% [at 11.4 µM].

`CN(CCC(=O)O)S(=O)(=O)c1ccccc1`: the activity, negative = inhibition was -26.6% [at 11.4 µM].

For the molecule `Cn1c(=O)c(C(=O)CN2CCOCC2)c(N)n(Cc2ccccc2)c1=O`, the “activity, negative = inhibition” value is -17.4%.

As for `CS(=O)(=O)Nc1cccc(-c2ccc3ncnc(NC4CC4)c3c2)c1`, the AC50 was 6.31 µM (active).

`COC(=O)/C(=C\C(=O)c1ccccc1)Nc1cccc(C(F)(F)F)c1`: the AC50 entry is “inactive”.

For the molecule `COCCN(C(=O)Nc1ccc(OC)cc1OC)C1CCN(C(C)=O)CC1`, the “activity, negative = inhibition” value was -11.9%.

With `COCCCNCCCCOc1c(Cl)cc(C)cc1Br`, the “activity, negative = inhibition” value is -14.4% [at 2.29 µM].

`CC(C)(SCc1ccccc1)[C@H](N)C(=O)O`: the activity, negative = inhibition is -12.3% [at 11.4 µM].

As to `CN(C)CCNS(=O)(=O)N(C)C`, the “activity, negative = inhibition” value was -13.5% [at 11.4 µM].

Regarding `COc1ccccc1-c1nccc(-n2ccnc2)n1`, the AC50 is 1.58 µM (active).

For `CCCCCCCCC[n+]1cccc2c3ccccc3ccc21`, the AC50 result is “inactive”.

As to `COc1ccc(CNc2ncncc2-c2ccccc2C(F)(F)F)c(OC)c1`, the AC50 is 0.316 µM (active).

With `C=CCn1c(C)cc(C(=O)CN2C(=O)c3ccccc3C2=O)c1C`, the AC50 is 2.82 µM (active).

`C=CC[C@@H]1C=C[C@H](O/N=C(\C)CCN2CCCc3nc(C)c(C)cc32)[C@H](CO)O1`: the AC50 was 2.51 µM (active).

As for `CCc1noc(C)c1C(=O)Nc1nc(-c2cc(C)ccc2C)c(C)s1`, the AC50 is 3.55 µM (active).

For `Cc1cccc(-c2n[nH]c([N+](=O)[O-])n2)c1`, the activity, negative = inhibition was -5.58% [at 2.29 µM].

With `COCCNC(=O)COC(=O)/C=C/c1cnc2ccccc2n1`, the activity, negative = inhibition was -3.34% [at 2.29 µM].

Regarding `COc1cccc(Nc2ncc3ncc(=O)n(CCC#N)c3n2)c1`, the AC50 is 15.8 µM (active).

As to `Cn1c(=O)cc(SCC(=O)NCCN2CCN(c3ccccc3F)CC2)c2cc(Cl)ccc21`, the AC50 is 14.1 µM (active).

As for `O=C(c1cc(C(F)(F)F)cc(C(F)(F)F)c1)N1CCC2(CC1)CCN(c1ncccn1)CC2`, the “activity, negative = inhibition” value was -9.89%.

For `O=c1c(-c2cccs2)nc2cncnc2n1Cc1ccccc1`, the AC50 is 6.31 µM (active).

Turning to `CC(=O)OC[C@H]1O[C@@H](O/N=C2/[C@H]3O[C@@H]3[C@@H](O)[C@H]3[C@H]2CCn2c(=O)n(-c4ccccc4)c(=O)n23)[C@H](OC(C)=O)[C@@H](OC(C)=O)[C@@H]1OC(C)=O`, the activity, negative = inhibition was -17.4% [at 11.4 µM].

With `O=C(Nc1cccc(F)c1)N1CC[C@@]2(CCCN(C(=O)c3cnccn3)C2)C1`, the AC50 is 12.6 µM (active).

Usually AC50 stands for the midpoint of the concentration-response curve, whichever way the signal moves.
